Test results as given in PubChem BioAssay (Tox21).
Inconclusive results are not listed. A call without a number means that no potency is given here. Unmarked numbers belong to inactive results. Active and inactive are the calls of the source. Calls come from the whole dose curve; as a rule, active = well fitted cell-killing curve with a large enough effect in the repeat runs; inconclusive = weak or mixed curves, or effect the other way; inactive = flat fitted curve, though single readings scatter.

assay: cAMP Responsive Elements (CRE) small molecule antagonists, cell-based qHTS assay: qHTS cell viability counter screen (AID 2060913); conditions: CRE-bla HEK293T viability, CellTiter-Glo luminescence, 5 h; series mostly up to 92.4 µM; note: nearly all actives have a fitted effect of over 40% in size
Procedure, shortened: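 CRE-bla HEK293T cells were seeded in assay medium with 10% dialyzed FBS, incubated 18 hrs at 37 C, then exposed to compounds plus 0.25 uM final NKH477 for 3 hrs. Viability was read by CellTiter-Glo luminescence after 30 min, in the same wells.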
Potency is the fitted concentration of half-maximal effect.

| Structure (SMILES) | Potency | viability change, negative = cytotoxic |
| --- | --- | --- |
| CC1=CC(O)CC(C)(C)C1 (stereo not given) | inactive |  |
| CC(C)Cn1cnc2c(N)nc3ccccc3c21 |  | -1.2% [at 18.9 µM] |
| Cc1ccc(C(=O)O)cc1 | inactive |  |
| CN(C)C | inactive |  |
| CC(C)CCCCCCOC(=O)c1ccc(C(=O)OCCCCCCC(C)C)c(C(=O)OCCCCCCC(C)C)c1 | inactive |  |
| CC(=O)CC(=O)Nc1ccc(S(=O)(=O)O)cc1 | inactive |  |
| CC#N | inactive |  |
| Clc1cccc(C(c2ccc3nc[nH]c3c2)n2ccnc2)c1 (stereo not given) | inactive |  |
| Cc1c(C)c2c(c(C)c1O)CC[C@@](C)(CCC[C@H](C)CCC[C@H](C)CCCC(C)C)O2 | inactive |  |
| O=C1NC2NC(=O)NC2N1 (stereo not given) | inactive |  |
| O=C(NOCC1CC1)c1ccc(F)c(F)c1Nc1ccc(I)cc1Cl | inactive |  |
| BrC/C=C/CBr |  | 15.6% [at 18.9 µM] |
| C=C(C)CS(=O)(=O)O | inactive |  |
| COc1cc2ncnc(Nc3cccc(Cl)c3)c2cc1OC |  | 6.79% [at 18.9 µM] |
| Nc1c(Cl)cc(Cl)cc1Cl | inactive |  |
| CC(C)=CCC[C@](C)(O)[C@@H]1CC=C(C)CC1 | inactive |  |
| CCOC(CN1CCN(CC(C)C(=O)c2ccccc2)CC1)c1ccccc1 (stereo not given) |  | 1.27% [at 18.9 µM] |
| CC(=O)c1ccc(C(C)=O)cc1 | inactive |  |
| CCCC(CC)CCCCCCCN (stereo not given) | inactive |  |
| COc1cc(OC)cc(OC)c1 | inactive |  |

| Structure (SMILES) | Potency | viability change, negative = cytotoxic |
| --- | --- | --- |
| Nc1ncnc2c1ncn2[C@@H]1O[C@H](CO)[C@@H](O)[C@H]1O | inactive |  |
| c1cc(C(c2ccc(OCC3CO3)cc2)C(c2ccc(OCC3CO3)cc2)c2ccc(OCC3CO3)cc2)ccc1OCC1CO1 (stereo not given) | inactive |  |
| OCC(CBr)(CBr)CBr | inactive |  |
| Oc1ccc2c(c1)OCO2 | inactive |  |
| O=C(Nc1cccc(Cl)c1)OCC#CCCl | inactive |  |
| CCCCC(CC)COC(=O)COc1ccc(Cl)cc1Cl (stereo not given) | inactive |  |
| CC1CCCO1 (stereo not given) | inactive |  |
| C#CC(C)N(C)C(=O)Nc1ccc(Cl)cc1 (stereo not given) | inactive |  |
| C[n+]1ccn(Cc2ccccc2)c1 | inactive |  |
| CCCCCOC(=O)CCCCC | inactive |  |
| C[C@@H](O)[C@H]1C(=O)N2C(C(=O)O)=C(S[C@@H]3CN[C@H](CNS(N)(=O)=O)C3)[C@H](C)[C@H]12 | inactive |  |
| OCC1CC=CCC1 (stereo not given) | inactive |  |
| CCOC(=O)c1ccc(N(C)C)cc1 | inactive |  |
| CCCCCCCCC(=O)Cl | inactive |  |
| CCCC1CCC(=O)O1 (stereo not given) | inactive |  |
| COC(=O)c1ccc(C(=O)OC)cc1 | inactive |  |
| O=C(O)c1cccc(-c2noc(-c3ccccc3F)n2)c1 | 23.7 µM (active) |  |
| Cc1cccc(O)c1N | inactive |  |
| CCOc1ccccc1O[C@H](c1ccccc1)[C@H]1CNCCO1 | inactive |  |
| O=C(C(=O)c1ccc(Br)cc1)c1ccc(Br)cc1 |  | -3.96% [at 18.9 µM] |

assay: cAMP Responsive Elements (CRE) small molecule agonists, cell-based qHTS assay: qHTS cell viability counter screen (AID 2060914); conditions: CRE-bla HEK293T viability, CellTiter-Glo luminescence, 5 h; series mostly up to 92.4 µM; note: nearly all actives have a fitted effect of over 50% in size
Procedure, shortened: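 Luminescence read-out (CellTiter-Glo, 30 min RT) of ATP-based viability in CRE-bla HEK 293T cells, run in the same wells as the β-lactamase reporter assay after 3 h compound treatment at 37 °C.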

| Structure (SMILES) | Potency | activity change, negative = cytotoxicity |
| --- | --- | --- |
| CC1=CC(O)CC(C)(C)C1 (stereo not given) | inactive |  |
| CC(C)Cn1cnc2c(N)nc3ccccc3c21 |  | -0.0081% [at 18.9 µM] |
| Cc1ccc(C(=O)O)cc1 | inactive |  |
| CN(C)C | inactive |  |
| CC(C)CCCCCCOC(=O)c1ccc(C(=O)OCCCCCCC(C)C)c(C(=O)OCCCCCCC(C)C)c1 | inactive |  |
| CC(=O)CC(=O)Nc1ccc(S(=O)(=O)O)cc1 | inactive |  |
| CC#N | inactive |  |
| Clc1cccc(C(c2ccc3nc[nH]c3c2)n2ccnc2)c1 (stereo not given) | inactive |  |
| Cc1c(C)c2c(c(C)c1O)CC[C@@](C)(CCC[C@H](C)CCC[C@H](C)CCCC(C)C)O2 | inactive |  |
| O=C1NC2NC(=O)NC2N1 (stereo not given) | inactive |  |
| O=C(NOCC1CC1)c1ccc(F)c(F)c1Nc1ccc(I)cc1Cl | inactive |  |
| BrC/C=C/CBr |  | 3.61% [at 18.9 µM] |
| C=C(C)CS(=O)(=O)O | inactive |  |
| COc1cc2ncnc(Nc3cccc(Cl)c3)c2cc1OC |  | 4.77% [at 18.9 µM] |
| Nc1c(Cl)cc(Cl)cc1Cl | inactive |  |
| CC(C)=CCC[C@](C)(O)[C@@H]1CC=C(C)CC1 | inactive |  |
| CCOC(CN1CCN(CC(C)C(=O)c2ccccc2)CC1)c1ccccc1 (stereo not given) |  | -1.12% [at 18.9 µM] |
| CC(=O)c1ccc(C(C)=O)cc1 | inactive |  |
| CCCC(CC)CCCCCCCN (stereo not given) | inactive |  |
| COc1cc(OC)cc(OC)c1 | inactive |  |

| Structure (SMILES) | Potency | activity change, negative = cytotoxicity |
| --- | --- | --- |
| Nc1ncnc2c1ncn2[C@@H]1O[C@H](CO)[C@@H](O)[C@H]1O | inactive |  |
| c1cc(C(c2ccc(OCC3CO3)cc2)C(c2ccc(OCC3CO3)cc2)c2ccc(OCC3CO3)cc2)ccc1OCC1CO1 (stereo not given) | inactive |  |
| OCC(CBr)(CBr)CBr | inactive |  |
| Oc1ccc2c(c1)OCO2 | inactive |  |
| O=C(Nc1cccc(Cl)c1)OCC#CCCl | inactive |  |
| CCCCC(CC)COC(=O)COc1ccc(Cl)cc1Cl (stereo not given) | inactive |  |
| CC1CCCO1 (stereo not given) | inactive |  |
| C#CC(C)N(C)C(=O)Nc1ccc(Cl)cc1 (stereo not given) | inactive |  |
| C[n+]1ccn(Cc2ccccc2)c1 | inactive |  |
| CCCCCOC(=O)CCCCC | inactive |  |
| C[C@@H](O)[C@H]1C(=O)N2C(C(=O)O)=C(S[C@@H]3CN[C@H](CNS(N)(=O)=O)C3)[C@H](C)[C@H]12 | inactive |  |
| OCC1CC=CCC1 (stereo not given) | inactive |  |
| CCOC(=O)c1ccc(N(C)C)cc1 | inactive |  |
| CCCCCCCCC(=O)Cl | inactive |  |
| CCCC1CCC(=O)O1 (stereo not given) | inactive |  |
| COC(=O)c1ccc(C(=O)OC)cc1 | inactive |  |
| O=C(O)c1cccc(-c2noc(-c3ccccc3F)n2)c1 | 21.1 µM (active) |  |
| Cc1cccc(O)c1N | inactive |  |
| CCOc1ccccc1O[C@H](c1ccccc1)[C@H]1CNCCO1 | inactive |  |
| O=C(C(=O)c1ccc(Br)cc1)c1ccc(Br)cc1 |  | -3.4% [at 18.9 µM] |
